Records with an inconclusive call do not appear. A number with no mark means an inactive call. Calls of active or inactive are those of the source. Calls follow the shape of the dose curve; as a rule, active = well fitted cell-killing curve with a large enough effect; inconclusive = small, poorly fitted or top-dose-only effect, or effect the other way; inactive = no such curve, though single readings can be large or run the other way. Non-standard residues stand in square brackets, D forms with d. Residues, ends and D or L forms follow the SMILES beside them. Peptide text beside a SMILES is read from it. *: point of attachment. Sta = CC(C)C[C@H](N)[C@@H](O)CC(=O)O; Isovaleryl = CC(C)CC(=O)*
experiment: qHTS assay to identify small molecule inhibitors of chordoma cells - UCH-1 (AID 1259355); conditions: UCH-1 chordoma viability, CellTiter-Glo, 48 h, combination, with auranofin plus four topoisomerase inhibitors; series mostly up to 46.1 µM; activity, negative = inhibition: at the top concentration; also: nearly all actives have a fitted effect of over 55% in size
Description: NIH Chemical Genomics Center [NCGC]
Chordoma is a rare and slow growing tumor that can occur anywhere along the spine, from the base of the skull to the tailbone. Current treatment options for chordoma is surgery and radiation therapy for those who are not candidates for surgery. But chordomas tend to return in the same location or surrounding areas of the original tumor after surgery and/or radiation. Chemotherapy can slow down the progression of the tumor. As chordoma is slow growing, the general cytotoxic agents that kill fast growing cells are ineffective, and some patients have been reported to respond to molecularly targeted drugs.
NCATS Pharmaceutical Collection (NPC) containing approximately 3000 clinically approved and investigational drugs were used to screen at 15 concentrations in a chordoma cell lines, UCH-1, to identify small molecule compounds that can inhibit chordoma cell growth.
NCGC Assay Protocol Summary:
Human chordoma cell line UCH-1 was dispensed at 800 per well in 4uL of culture medium into white solid bottom 1536-well plates (Corning Life Sciences, Corning, NY) using a Multidrop Combi (Thermo Scientific, Waltham, MA) dispenser. The assay plates were incubated at 37 C and 5% CO2 for an overnight, and then 23nL of compounds dissolved in DMSO and positive control were transferred using a Pintool station (Wako, San Diego, CA). Compound treatment was followed by the addition of 1uL of the combination compounds (1uM Auranofin, 500nM each of Camptothecin, Doxorubicin, Rubitecan, and Topotecan) and assay medium to each well of the assay plates using Flying Reagent Dispenser (FRD, Aurora Discovery, San Diego, CA). The assay plates were incubated at 37 C and 5% CO2 for 48hr. Then 5uL of CellTiter-Glo reagent (Promega Corporation, Madison, WI) was added to each well of the assay plates using FRD. After 30min incubation at room temperature, the luminescence signal was quantified using a ViewLux plate reader (PerkinElmer, Shelton, CT).
% is scaled to controls: 0 for no effect and ±100 for the full control effect; potency is read from the fitted curve at half-maximal effect.

SMILES | activity, negative = inhibition | Potency
CN1C(C(=O)Nc2ccccn2)=C(O)c2sccc2S1(=O)=O | 6.35% [at 20.6 µM] | 
N[C@@H](Cc1cc(I)c(Oc2cc(I)c(O)c(I)c2)c(I)c1)C(=O)O | -25.1% | 
Cc1ccc(C)c(OCCCC(C)(C)C(=O)O)c1 | -1.96% | 
CCCCC(CC)COC(=O)C(C#N)=C(c1ccccc1)c1ccccc1 (stereo not given) | 7.97% | 
CC(C)Oc1ccc2c(=O)c(-c3ccccc3)coc2c1 | -9.06% | 
Nc1cc(C(Cl)=C(Cl)Cl)c(S(N)(=O)=O)cc1S(N)(=O)=O | -18.9% [at 20.6 µM] | 
Cc1cccc(C)c1OCC(=O)N[C@@H](Cc1ccccc1)[C@@H](O)C[C@H](Cc1ccccc1)NC(=O)[C@H](C(C)C)N1CCCNC1=O | -16.1% | 
Cc1cc2cc3c(C)cc(=O)oc3c(C)c2o1 | -10.9% [at 20.6 µM] | 
Nc1ncn([C@H]2C[C@H](O)[C@@H](CO)O2)c(=O)n1 | -12% | 
COCCCOc1ccnc(CS(=O)c2nc3ccccc3[nH]2)c1C (stereo not given) | -19.2% | 
COc1ccc(C2(C#N)CCC(C(=O)O)CC2)cc1OC1CCCC1 (stereo not given) | -4.41% | 
CC1=C(C)C(=O)C(C(CCCCCC(=O)O)c2ccccc2)=C(C)C1=O (stereo not given) | -6.56% | 
CN(C)c1ccc2nc3ccc(=[N+](C)C)cc-3sc2c1 |  | 7.94 µM (active)
COc1cc(OC)c(C(=O)CCCN2CCCC2)c(OC)c1 | 9.5% [at 20.6 µM] | 
O=C(O)c1cccc(-c2noc(-c3ccccc3F)n2)c1 | -23.4% | 
CC(C)(S)[C@@H](N)C(=O)O | 9.72% | 
CC(C)[C@H](N)C(=O)OCCOCn1cnc2c(=O)[nH]c(N)nc21 | -4.44% | 
Cc1cc(C2CCCCC2)n(O)c(=O)c1 | -19.5% [at 20.6 µM] | 
CN(C)CCc1c[nH]c2ccc(Cn3cncn3)cc12 | 15.9% | 
Cc1cc(=O)oc2cc(O)ccc12 | -13.1% [at 20.6 µM] | 

SMILES | activity, negative = inhibition | Potency
CCOC(=O)c1c(C)n(C)c2ccc(O)cc12 | -14.4% | 
CC(C)CC(=O)N[C@H](C(=O)N[C@H](C(=O)N[C@@H](CC(C)C)[C@@H](O)CC(=O)N[C@@H](C)C(=O)N[C@@H](CC(C)C)[C@@H](O)CC(=O)O)C(C)C)C(C)C (Isovaleryl-VV[Sta]A[Sta]-OH) | -14.9% | 
Cc1cccc(CN2CCN(C(c3ccccc3)c3ccc(Cl)cc3)CC2)c1 (stereo not given) | -15.2% [at 20.6 µM] | 
Nc1ccn([C@@H]2O[C@H](CO)[C@@H](O)C2O)c(=O)n1 (stereo not given in full) | -10.4% | 
NS(=O)(=O)c1cc(C(=O)O)c(NCc2ccco2)cc1Cl | -9.49% | 
Oc1ccc(OCc2ccccc2)cc1 | -19.3% [at 20.6 µM] | 
Clc1ccc(C(Cn2ccnc2)OCc2c(Cl)cccc2Cl)c(Cl)c1 (stereo not given) | -4.32% [at 20.6 µM] | 
O=C(O)c1cn(-c2ccc(F)cc2)c2cc(N3CCNCC3)c(F)cc2c1=O | -28.8% | 
CCC(C)(Oc1ccc(C2(c3ccc(OC(C)(CC)C(=O)O)cc3)CCCCC2)cc1)C(=O)O (stereo not given) | -18.7% | 
Nc1ccc(S(N)(=O)=O)cc1 | -22.4% | 
CN(c1nccc(=O)[nH]1)C1CCN(c2nc3ccccc3n2Cc2ccc(F)cc2)CC1 | -2.83% | 
Cc1cc(=O)c2c(O)c3c(O)cc(=O)c4c3c3c(cc(O)c1c23)C(C)(C)C=4O |  | 6.31 µM (active)
COC(=O)[C@H](Cc1ccccc1)NC(=O)[C@@H](N)CC(=O)O (H-Asp-Phe-OMe) |  | inactive
COC1=C(OC)C(=O)C(CCCCCCCCCCO)=C(C)C1=O | -7.23% | 
CN1CCC(=C2c3ccccc3CCc3sccc32)CC1 | -23.1% | 
CN(C)C(=O)COC(=O)Cc1ccc(OC(=O)c2ccc(N=C(N)N)cc2)cc1 | 5.48% | 
CN(C)c1ccc(O)c2c1C[C@H]1C[C@H]3[C@H](N(C)C)C(=O)C(C(N)=O)=C(O)[C@@]3(O)C(=O)C1=C2O | -5.12% | 
CCCCCCCCOc1ccccc1C(=O)Nc1ccc(C(=O)OCC[N+](C)(CC)CC)cc1 | -8.63% | 
Cc1cc2c(s1)Nc1ccccc1N=C2N1CCN(C)CC1 | -27.4% | 
NNc1nncc2ccccc12 | -20.2% [at 20.6 µM] | 

Reference: PubChem BioAssay (NCATS)
